Holding throughout (assay): log2 ratio of Biotin-Ahx-Ub-VS probe labelling (fragment/DMSO); higher = less target engagement (more negative = stronger competition), active = hit call of the paper (q ≤ 0.05, log2 ratio ≤ -1)
Holding throughout (details): compound concentration: 200 uM; treatment time: 3 h

In assay [1] the target is USP34 (UniProt Q70CQ2). The essentials:
(§1)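 Global-median-normalised Spectronaut label-free quantities were compared by unpaired t-test, and values are average log2 ratios of fragment over vehicle. Only proteins with ≥2 unique peptides were used. HEK293T lysate (495 µg per sample) was treated in triplicate with fragment at 200 µM or vehicle for 3 h and then with Biotin-Ahx-Ub-VS at 0.5 µM final for 1 h. Labelled DUBs were then NeutrAvidin-enriched, digested with LysC and trypsin, and run by diaPASEF LC-MS/MS.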

Assay [2] concerns the target T1, USP36 (UniProt Q9P275).
T1 sequence (whole entry): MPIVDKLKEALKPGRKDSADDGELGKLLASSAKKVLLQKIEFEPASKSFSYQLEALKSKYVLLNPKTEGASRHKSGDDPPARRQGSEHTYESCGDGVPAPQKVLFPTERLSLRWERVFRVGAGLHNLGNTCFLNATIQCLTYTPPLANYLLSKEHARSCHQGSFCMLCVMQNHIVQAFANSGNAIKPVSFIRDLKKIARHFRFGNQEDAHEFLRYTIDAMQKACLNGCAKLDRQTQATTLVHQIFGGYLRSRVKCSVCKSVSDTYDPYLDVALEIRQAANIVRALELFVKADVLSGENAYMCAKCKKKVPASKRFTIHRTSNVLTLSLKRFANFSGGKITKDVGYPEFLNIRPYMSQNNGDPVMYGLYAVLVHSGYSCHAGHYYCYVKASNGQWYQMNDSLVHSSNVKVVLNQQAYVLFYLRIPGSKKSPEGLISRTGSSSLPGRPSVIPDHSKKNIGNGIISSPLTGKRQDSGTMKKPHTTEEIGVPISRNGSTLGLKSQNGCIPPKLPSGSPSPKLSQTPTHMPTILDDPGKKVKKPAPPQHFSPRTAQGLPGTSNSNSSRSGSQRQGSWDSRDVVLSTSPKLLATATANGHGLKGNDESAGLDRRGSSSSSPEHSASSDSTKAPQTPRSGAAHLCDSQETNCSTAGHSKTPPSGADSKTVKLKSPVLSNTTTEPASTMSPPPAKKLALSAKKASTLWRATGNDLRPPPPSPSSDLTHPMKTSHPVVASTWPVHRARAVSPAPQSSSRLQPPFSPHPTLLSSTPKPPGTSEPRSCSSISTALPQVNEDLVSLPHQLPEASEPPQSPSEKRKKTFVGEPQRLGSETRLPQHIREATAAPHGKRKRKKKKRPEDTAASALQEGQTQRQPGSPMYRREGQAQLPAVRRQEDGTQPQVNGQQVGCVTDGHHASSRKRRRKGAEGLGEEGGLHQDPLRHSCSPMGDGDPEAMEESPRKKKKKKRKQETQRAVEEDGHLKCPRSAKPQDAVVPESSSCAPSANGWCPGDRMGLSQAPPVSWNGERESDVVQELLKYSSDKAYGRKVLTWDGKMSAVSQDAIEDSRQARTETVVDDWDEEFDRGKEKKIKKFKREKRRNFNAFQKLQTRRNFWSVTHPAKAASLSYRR
In outline: as §1

The target in assay [3] is T2, USP38 (UniProt Q8NB14).
T2 sequence (whole entry): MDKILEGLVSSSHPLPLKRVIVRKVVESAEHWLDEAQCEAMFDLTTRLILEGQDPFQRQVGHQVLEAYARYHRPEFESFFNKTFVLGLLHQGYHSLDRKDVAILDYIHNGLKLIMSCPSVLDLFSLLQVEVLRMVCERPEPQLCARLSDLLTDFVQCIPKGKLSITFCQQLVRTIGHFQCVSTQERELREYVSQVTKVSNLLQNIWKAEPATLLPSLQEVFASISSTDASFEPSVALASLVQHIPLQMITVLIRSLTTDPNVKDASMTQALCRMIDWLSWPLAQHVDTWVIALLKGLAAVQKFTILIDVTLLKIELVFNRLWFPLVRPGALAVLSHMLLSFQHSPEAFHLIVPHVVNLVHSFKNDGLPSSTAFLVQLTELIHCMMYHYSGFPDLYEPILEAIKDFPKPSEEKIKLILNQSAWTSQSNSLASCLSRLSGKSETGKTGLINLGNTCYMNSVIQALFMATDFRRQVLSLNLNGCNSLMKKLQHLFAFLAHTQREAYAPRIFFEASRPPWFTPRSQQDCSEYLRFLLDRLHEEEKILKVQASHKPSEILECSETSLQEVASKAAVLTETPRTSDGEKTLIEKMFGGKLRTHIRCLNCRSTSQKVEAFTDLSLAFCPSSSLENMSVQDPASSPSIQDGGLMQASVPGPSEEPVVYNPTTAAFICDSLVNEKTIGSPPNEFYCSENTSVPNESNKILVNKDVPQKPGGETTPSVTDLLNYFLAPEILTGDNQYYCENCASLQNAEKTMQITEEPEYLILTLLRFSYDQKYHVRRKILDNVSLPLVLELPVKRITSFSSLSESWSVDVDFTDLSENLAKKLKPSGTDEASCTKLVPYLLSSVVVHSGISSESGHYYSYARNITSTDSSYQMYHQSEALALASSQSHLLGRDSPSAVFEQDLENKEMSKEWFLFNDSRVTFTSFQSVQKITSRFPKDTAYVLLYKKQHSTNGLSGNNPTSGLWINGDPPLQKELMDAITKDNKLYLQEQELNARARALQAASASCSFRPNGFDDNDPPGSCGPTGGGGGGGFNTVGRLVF
In outline:
as §1

The target in assay [4] is T3, USP39 (UniProt Q53GS9).
T3 sequence (whole entry): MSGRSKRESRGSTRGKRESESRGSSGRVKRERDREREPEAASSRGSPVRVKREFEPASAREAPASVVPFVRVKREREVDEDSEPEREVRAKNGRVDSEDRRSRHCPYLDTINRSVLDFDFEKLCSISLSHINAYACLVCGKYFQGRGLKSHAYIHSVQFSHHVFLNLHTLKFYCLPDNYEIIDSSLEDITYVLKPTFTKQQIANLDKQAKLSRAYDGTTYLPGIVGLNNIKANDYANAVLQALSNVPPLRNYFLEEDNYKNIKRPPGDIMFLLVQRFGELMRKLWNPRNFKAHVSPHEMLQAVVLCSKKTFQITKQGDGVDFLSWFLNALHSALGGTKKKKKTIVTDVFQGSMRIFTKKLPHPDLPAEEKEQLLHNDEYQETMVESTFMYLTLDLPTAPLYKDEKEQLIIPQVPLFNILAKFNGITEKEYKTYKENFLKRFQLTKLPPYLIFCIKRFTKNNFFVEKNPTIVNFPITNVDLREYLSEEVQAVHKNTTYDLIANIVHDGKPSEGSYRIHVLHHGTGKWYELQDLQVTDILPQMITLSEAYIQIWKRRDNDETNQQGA
The essentials:
as §1

Assay [5] addresses T4, USP4 (UniProt Q13107).
T4 sequence (whole entry): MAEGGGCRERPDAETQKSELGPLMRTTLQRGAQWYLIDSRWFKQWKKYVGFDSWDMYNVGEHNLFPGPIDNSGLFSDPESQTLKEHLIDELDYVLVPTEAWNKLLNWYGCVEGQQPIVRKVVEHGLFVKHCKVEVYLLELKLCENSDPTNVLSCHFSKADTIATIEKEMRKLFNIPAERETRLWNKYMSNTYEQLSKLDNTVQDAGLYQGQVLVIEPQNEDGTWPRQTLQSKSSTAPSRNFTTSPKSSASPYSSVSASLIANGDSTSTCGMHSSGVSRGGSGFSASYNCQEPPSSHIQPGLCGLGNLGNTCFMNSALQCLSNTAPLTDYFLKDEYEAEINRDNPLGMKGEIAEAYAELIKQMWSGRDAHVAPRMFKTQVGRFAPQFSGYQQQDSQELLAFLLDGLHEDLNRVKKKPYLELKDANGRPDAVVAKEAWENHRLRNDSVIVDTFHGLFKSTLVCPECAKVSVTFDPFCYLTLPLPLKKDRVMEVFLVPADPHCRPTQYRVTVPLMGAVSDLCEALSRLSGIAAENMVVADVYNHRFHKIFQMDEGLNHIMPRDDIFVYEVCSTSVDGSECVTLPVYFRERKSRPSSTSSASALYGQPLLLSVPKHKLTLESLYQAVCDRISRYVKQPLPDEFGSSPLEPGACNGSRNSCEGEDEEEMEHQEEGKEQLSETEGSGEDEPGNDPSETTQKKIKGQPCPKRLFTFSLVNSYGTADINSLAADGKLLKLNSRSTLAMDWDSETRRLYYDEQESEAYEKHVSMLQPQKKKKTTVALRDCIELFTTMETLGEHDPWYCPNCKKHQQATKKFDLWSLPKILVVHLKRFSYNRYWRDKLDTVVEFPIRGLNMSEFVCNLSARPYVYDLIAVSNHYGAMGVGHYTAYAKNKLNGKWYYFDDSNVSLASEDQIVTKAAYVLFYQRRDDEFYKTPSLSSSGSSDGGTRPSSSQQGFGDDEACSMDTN
In outline: as §1

Each structure is given as a SMILES string. Unmarked numbers belong to inactive results.

Sequence of USP34 (Q70CQ2 whole entry, the tested form may be a part): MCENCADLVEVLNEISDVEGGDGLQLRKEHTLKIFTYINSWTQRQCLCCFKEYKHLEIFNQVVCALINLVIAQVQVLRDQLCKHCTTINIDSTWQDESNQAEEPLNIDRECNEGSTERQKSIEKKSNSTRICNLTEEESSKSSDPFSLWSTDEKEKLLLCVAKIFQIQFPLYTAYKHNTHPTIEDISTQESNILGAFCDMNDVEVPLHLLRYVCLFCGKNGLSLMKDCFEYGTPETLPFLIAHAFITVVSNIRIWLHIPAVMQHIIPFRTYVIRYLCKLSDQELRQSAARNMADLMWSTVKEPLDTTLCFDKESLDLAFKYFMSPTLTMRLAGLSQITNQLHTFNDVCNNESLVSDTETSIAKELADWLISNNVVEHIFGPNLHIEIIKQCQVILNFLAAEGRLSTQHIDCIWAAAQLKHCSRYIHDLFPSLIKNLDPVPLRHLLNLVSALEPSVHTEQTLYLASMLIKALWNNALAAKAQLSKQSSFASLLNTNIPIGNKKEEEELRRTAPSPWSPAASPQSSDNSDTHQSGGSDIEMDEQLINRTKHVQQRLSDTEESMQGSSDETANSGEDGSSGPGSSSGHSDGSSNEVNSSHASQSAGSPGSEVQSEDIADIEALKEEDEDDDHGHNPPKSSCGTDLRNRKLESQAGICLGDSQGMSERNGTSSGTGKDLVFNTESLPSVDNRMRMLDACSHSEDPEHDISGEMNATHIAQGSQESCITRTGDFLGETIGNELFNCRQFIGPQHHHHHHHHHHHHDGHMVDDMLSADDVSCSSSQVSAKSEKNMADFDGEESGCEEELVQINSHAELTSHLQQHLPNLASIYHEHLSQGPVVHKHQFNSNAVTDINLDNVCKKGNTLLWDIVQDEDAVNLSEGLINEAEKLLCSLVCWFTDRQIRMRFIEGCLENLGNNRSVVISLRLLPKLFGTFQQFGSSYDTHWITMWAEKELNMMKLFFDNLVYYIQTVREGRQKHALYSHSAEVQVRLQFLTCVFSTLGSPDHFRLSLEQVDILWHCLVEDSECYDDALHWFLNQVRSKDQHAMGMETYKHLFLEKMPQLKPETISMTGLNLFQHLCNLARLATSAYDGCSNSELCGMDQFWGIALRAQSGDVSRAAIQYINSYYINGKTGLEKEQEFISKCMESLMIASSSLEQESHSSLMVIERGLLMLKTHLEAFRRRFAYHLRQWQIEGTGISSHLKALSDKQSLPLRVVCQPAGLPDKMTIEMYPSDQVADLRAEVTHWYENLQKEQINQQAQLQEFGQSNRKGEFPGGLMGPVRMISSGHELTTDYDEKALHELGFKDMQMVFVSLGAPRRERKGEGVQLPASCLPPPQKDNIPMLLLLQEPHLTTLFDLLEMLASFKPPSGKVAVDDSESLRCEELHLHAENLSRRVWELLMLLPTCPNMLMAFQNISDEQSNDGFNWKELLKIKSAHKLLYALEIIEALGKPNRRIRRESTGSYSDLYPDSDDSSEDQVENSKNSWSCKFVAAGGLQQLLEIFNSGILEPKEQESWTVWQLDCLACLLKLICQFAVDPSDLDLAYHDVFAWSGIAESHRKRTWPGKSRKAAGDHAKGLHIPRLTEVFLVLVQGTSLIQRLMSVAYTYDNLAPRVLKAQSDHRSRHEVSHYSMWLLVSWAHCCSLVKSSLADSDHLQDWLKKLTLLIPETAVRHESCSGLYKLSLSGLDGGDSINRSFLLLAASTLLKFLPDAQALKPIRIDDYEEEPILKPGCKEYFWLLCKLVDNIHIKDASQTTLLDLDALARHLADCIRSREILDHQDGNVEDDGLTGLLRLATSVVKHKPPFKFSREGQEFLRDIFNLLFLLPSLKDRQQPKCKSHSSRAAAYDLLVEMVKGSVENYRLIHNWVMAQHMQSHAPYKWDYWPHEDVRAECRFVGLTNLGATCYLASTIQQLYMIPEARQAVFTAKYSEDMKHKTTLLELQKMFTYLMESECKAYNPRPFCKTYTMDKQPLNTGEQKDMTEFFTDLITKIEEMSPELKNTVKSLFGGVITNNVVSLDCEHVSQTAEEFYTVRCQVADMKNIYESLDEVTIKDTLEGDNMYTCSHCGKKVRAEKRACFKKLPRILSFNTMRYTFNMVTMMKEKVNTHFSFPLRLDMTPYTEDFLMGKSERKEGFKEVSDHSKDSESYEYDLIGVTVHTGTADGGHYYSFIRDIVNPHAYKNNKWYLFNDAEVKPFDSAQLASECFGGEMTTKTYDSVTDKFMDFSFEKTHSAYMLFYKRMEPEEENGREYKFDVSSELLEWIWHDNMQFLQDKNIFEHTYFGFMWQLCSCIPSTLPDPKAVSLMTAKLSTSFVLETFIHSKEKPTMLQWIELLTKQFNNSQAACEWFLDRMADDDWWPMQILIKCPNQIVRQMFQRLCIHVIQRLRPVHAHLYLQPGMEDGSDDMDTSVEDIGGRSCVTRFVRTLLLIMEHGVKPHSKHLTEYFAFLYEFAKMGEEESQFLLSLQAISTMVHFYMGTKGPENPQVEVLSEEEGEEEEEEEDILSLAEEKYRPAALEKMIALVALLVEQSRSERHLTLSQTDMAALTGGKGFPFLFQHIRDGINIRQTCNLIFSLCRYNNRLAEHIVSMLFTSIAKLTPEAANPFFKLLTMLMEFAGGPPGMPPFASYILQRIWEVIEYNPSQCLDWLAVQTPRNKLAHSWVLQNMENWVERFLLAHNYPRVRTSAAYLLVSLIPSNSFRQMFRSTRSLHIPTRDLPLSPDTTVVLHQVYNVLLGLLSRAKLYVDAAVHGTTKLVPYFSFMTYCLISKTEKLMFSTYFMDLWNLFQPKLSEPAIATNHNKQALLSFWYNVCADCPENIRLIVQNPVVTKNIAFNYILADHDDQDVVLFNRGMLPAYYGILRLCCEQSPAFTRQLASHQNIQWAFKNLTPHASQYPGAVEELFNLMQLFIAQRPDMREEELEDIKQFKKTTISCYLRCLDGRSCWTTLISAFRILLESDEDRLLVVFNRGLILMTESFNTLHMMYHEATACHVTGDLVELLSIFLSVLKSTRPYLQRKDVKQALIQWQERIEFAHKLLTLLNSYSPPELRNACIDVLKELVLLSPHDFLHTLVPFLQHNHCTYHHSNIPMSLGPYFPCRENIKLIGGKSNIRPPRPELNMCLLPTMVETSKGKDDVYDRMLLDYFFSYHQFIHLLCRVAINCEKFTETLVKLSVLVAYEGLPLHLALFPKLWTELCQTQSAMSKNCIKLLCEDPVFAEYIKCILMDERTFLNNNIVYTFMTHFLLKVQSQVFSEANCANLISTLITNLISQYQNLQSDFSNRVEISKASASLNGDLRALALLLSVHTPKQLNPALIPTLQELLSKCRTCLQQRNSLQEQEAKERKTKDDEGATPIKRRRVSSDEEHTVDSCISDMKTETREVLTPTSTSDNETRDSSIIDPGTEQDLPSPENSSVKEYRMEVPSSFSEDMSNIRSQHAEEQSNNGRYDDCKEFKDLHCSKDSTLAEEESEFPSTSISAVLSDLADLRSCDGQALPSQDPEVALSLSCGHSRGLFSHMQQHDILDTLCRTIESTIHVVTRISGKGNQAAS

On to `O=C(CCl)N1CC=C(c2c[nH]c3ccccc23)CC1`, for which the “log2 ratio of Biotin-Ahx-Ub-VS probe labelling” value in assay [1] was -0.9; in assay [2], 0.0858; in assay [3], -0.476; in assay [4], 0.536; in assay [5], -1.2 (active).

(Values after the supplement of paper PMC11732987, “Enantioselective OTUD7B fragment discovery through chemoproteomics screening and high-throughput optimisation” (Communications Chemistry, 2025).)
